This is one part of a sample in which hits are shown more often than they occur.
HT1080-NT tox: kills 2HG-producing HT-1080-NT fibrosarcoma cells; HT-1080-NT fibrosarcoma viability, CellTiter-Glo ATP luminescence, 48 h; Potency, µM (highest dose often 46.1 µM), inactives show at the highest dose activity, negative = less viability, usual class: cytotoxic; hit rate 1.6% among 360,000; AID 686970;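 further: NT is the 2HG producing partner of a matched IDH1 knockdown line; potency means the concentration at half of the fitted maximal effect; 0% = DMSO-treated cells and -100% = media-only wells without cells; nearly all actives have a fitted effect of over 55% in size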
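A 48-hour cytotoxicity screen used HT-1080-NT cells plated 2 hours before compound delivery. ATP-based CellTiter-Glo luminescence measured viability, normalized to DMSO and no-cell controls.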
HT1080 IDH1KD tx: toxicity to HT-1080 IDH1 knockdown cells (counter line); AID 686971; HT-1080 IDH1 knockdown viability, ATP luminescence, 48 h; hit rate 2% among 360,000; Potency, µM (top dose mostly 46.1 µM), without a hit: at the highest dose activity, negative = toxicity, most hits filed as cytotoxic;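 further: potency means the concentration at half of the fitted maximal effect; 0% = DMSO wells and -100% = cell-free medium wells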
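Using the IDH1-knockdown HT-1080 line run in the same batch and compound series as the NT line, viability after 48 h at 37 °C was determined by CellTiter-Glo luminescence and expressed as % activity.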
ALOX12 inh: inhibitors of human 12S-lipoxygenase ALOX12; hit rate 1.1% among 580,000; purified 12hLO, xylenol orange hydroperoxide absorbance; Potency, µM (doses to about 108 µM), inactives show at the top dose activity change, negative = inhibition, actives largely listed as inhibitors; AID 1671190; further: potency means the concentration at half of the fitted maximal effect
Target sequence (P18054 whole entry, looked up): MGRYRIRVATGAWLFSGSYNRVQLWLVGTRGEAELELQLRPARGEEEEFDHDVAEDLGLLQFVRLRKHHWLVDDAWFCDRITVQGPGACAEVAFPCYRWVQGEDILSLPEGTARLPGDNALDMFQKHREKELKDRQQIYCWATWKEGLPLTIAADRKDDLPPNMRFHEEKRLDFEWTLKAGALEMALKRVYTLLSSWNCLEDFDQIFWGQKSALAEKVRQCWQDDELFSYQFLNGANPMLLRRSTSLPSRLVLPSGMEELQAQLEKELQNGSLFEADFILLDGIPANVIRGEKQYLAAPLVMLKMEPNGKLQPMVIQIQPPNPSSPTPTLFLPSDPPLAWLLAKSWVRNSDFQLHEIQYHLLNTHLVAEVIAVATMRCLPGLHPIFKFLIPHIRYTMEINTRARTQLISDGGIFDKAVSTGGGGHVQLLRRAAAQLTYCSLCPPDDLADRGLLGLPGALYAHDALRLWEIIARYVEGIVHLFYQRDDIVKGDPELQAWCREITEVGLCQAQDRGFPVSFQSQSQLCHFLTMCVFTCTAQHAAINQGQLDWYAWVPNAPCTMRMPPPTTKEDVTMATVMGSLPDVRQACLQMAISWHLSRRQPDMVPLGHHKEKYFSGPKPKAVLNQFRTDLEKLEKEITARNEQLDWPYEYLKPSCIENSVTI
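Purified human 12hLO at 150 nM in 25 mM Hepes, 0.01% Triton X-100, pH 7.0, preincubated 15 min at room temperature with compound. Reaction started with 40 uM arachidonic acid, 30 min at room temperature. Hydroperoxide measured by Fe-xylenol orange, 573/405 nm absorbance ratio.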
IL1B secr inh: inhibitors of inflammasome signaling (IL-1 beta secretion) | hit rate 4.7% among 360,000 | THP-1 LPS/ATP IL-1B secretion, AlphaLISA, 16 h; active compounds read low | activity change, % at 57.5 µM; in the data active means activity change below about -50%; inconclusive means mostly about -30% to -49%
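THP-1 cells pretreated 1 hr with compounds (up to 57.5 uM final), then stimulated with LPS (250 ng/mL final) plus ATP (1.25 mM final); secreted IL-1B measured by AlphaLISA after 16 hr, decreased signal indicating inhibition.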
DT40 TDP1 CPT: growth inhibition of DT40 Tdp1-/-;hTDP1 cells with camptothecin (screen for TDP1 inhibitors); chicken DT40 Tdp1-/-;hTDP1 cells + 20 nM CPT, ATP luminescence, 48 h; Potency, µM (series often up to 46.2 µM), without a hit: at the top dose activity change, negative = growth inhibition, usual class: inhibitors; hit rate 12% among 420,000; AID 686979; further: potency means the concentration at half of the fitted maximal effect; nearly all actives have a fitted effect of over 55% in size
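Cell growth measured by CellTiter-Glo luminescence after a minimum 48 h, 37 C compound exposure with 20 nM CPT in Tdp1-knockout DT40 cells stably expressing hTDP1, seeded 400/well; qHTS titration format.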
TDP1 cell noCPT: qHTS for Inhibitors of human tyrosyl-DNA phosphodiesterase 1 (TDP1): qHTS in cells in absence of CPT; Potency, µM (doses to about 46.2 µM), without a hit: at the highest dose activity change, negative = growth inhibition, usual class: inhibitors; hit rate 15% among 420,000; DT40 Tdp1-/- hTDP1 cells, no CPT, ATP luminescence, 48 h; AID 686978, 2013; further: potency means the concentration at half of the fitted maximal effect; nearly all actives have a fitted effect of over 55% in size
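Stably hTDP1-transfected Tdp1-null chicken DT40 cells were treated with library compounds minus camptothecin and grown for at least 48 hr at 37 °C, after which cellular ATP was quantified by luminescence.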
Starred values were filed as active, the others as inactive; ? = inconclusive; · = not tested or not shown; ! = repeats disagree; [ ] = another dose, or the depositor's remark. Unless noted, the call rests on the fitted dose curve; in most records, active means well fitted curve in the direction sought with a large enough effect; inconclusive means small, poorly fitted or top-dose-only effect, or another doubt; inactive means no such curve, though single readings can be large; an effect the other way counts as inactive or inconclusive. Unless noted, on the % scale 0 is the no-effect control and ±100 the full control effect.

SMILES	HT1080-NT tox	HT1080 IDH1KD tx	ALOX12 inh	IL1B secr inh	DT40 TDP1 CPT	TDP1 cell noCPT
Cc1ccc(SCCN2CCC(C(C)(C)C)CCC2=O)cc1 (stereo not drawn)	-7.7%	0.3%	-9.8%	1.2	9.2µM*	?
CCCCCNc1nc2ccccc2nc1NS(=O)(=O)c1cccc(Cl)c1	·	·	-6.1%	·	·	·
COc1ccc(-c2nc(CSCC(=O)NCc3cccnc3)c(C)o2)cc1	·	·	41.6%	·	·	·
CCc1nc2ccc(C(=O)NCc3cccs3)cn2c1N(CCC(C)C)CCN(C)C	?	?	8.9%	-25.0	?	?
COc1cccc(/C=C2\N=C(SC)SC2=O)c1	·	·	20.2%	·	·	·
CC(C)Cc1ccc(C(C)C(=O)OCC(=O)c2c[nH]c3ccccc23)cc1 (stereo not drawn)	?	?	1.8%	-24.3	10.3µM*	13µM*
CCOc1ccccc1CN1CCC2(CCN([S+](=O)([O-])c3cccs3)CC2)Oc2ccccc21	·	·	-12.2%	·	·	·
COC(=O)CNC(c1ccccc1)c1cc(Br)ccc1NC(=O)CCN1CCOCC1 (stereo not drawn)	-21.6%	?	39.8µM*	-55.4*	2.59µM*	1.64µM*
COc1ccc(-n2ccnc2CN2CCCC(CO)(Cc3cccc(OC)c3)C2)cc1 (stereo not drawn)	-23.6%	-5.2%	-13.8%	2.2	?	25.9µM*
CCc1ccc(S(=O)(=O)N2CCC(Oc3ncccc3C(=O)N(C)C)C2)cc1 (stereo not drawn)	·	·	27.8%	·	·	·
O=C(OCc1ccccc1)C1CCCN1C(=O)c1ccccc1[N+](=O)[O-] (stereo not drawn)	17.6%	?	-1.7%	-63.0*	14.6µM*	16.4µM*
COc1ccc(S(=O)(=O)N2CCCCCC2)cc1C(=O)Nc1ccc(C)cn1	10.9%	5.1%	-12.3%	-10.8	-5.1%	?
CCN(Cc1cccs1)C(=O)CN1C(=O)NC2(CCCc3ccccc32)C1=O (stereo not drawn)	-1.5%	-4.7%	-19.0%	-28.3	20.6µM*	-19.0%
COC(=O)N1C(=O)[C@](c2ccccc2)(C2CCCCC2)N1C(=O)OC	-16.9%	-12.5%	-9.3%	-74.6*	?	-29.5%
Oc1ccc(-c2[nH]ncc2-c2cccc3cccnc23)c(O)c1	?	?	-12.7%	-24.9	23.1µM*	?
OC(C1=CC(=Cc2ccncc2)c2ccccc21)c1ccncc1 (stereo not drawn)	3.26µM*	-29.8%	?	-58.9*	?	16.4µM*
Cc1cc(C)cc(-n2c3nc4ccccc4nc3c3c(=O)n(Cc4ccco4)cnc32)c1	-0.9%	1.5%	?	-18.4	23.1µM*	11.6µM*
COCCn1c(SCc2ccc(OC)c(F)c2)nnc1-c1cccc(C)c1	·	·	-77.7%	·	·	·
COCc1nc(C2CCCN(C(=O)c3ccccc3F)C2)no1 (stereo not drawn)	·	·	7.7%	·	·	·
COC(=O)c1c(NC(=O)Cc2ccccc2)sc2c1C(C(=O)OC)CC2 (stereo not drawn)	17.3%	0.2%	-13.3%	-24.9	?	?
Cc1ccc(-n2c(=O)c3ccc(C(=O)NCc4ccccc4Cl)cc3n(CC(=O)Nc3ccc(C)cc3C)c2=O)cc1	·	·	-25.9%	·	?	?
COc1ccc(CC(=O)N2CCN(c3ccc(F)cc3)CC2)cc1	22.5%	28.6%	13.5%	18.7	-28.8%	?
C(=C\c1ccccc1)/CNC12CC3CC(CC(C3)C1)C2	·	·	8.8%	·	·	·
Cc1ccc(NC(=S)Nc2cccc3ccccc23)cc1F	-16.1%	-11.2%	39.8µM*	7.5	?	-28.2%
c1ccc(C(Cc2nc(-c3ccccn3)no2)c2ccccc2)cc1	-9.7%	-5.4%	171.7%	-2.4	?	16.4µM*
SMILES	HT1080-NT tox	HT1080 IDH1KD tx	ALOX12 inh	IL1B secr inh	DT40 TDP1 CPT	TDP1 cell noCPT
Cc1c(OC(=O)c2ccccc2Cl)cccc1OC(=O)c1ccccc1Cl	·	·	-11.3%	·	·	·
Cc1nn(-c2ccccc2)c2[nH]c(=O)c(CNc3ccc4c(c3)OCCO4)cc12	-18.7%	-24.2%	70.4%	-6.8	-22.8%	-20.9%
Cc1onc(-c2ccccc2)c1C(=O)OCC(=O)c1ccc(F)cc1	2.9%	-0.5%	-16.8%	7.3	?	23.1µM*
COc1ccccc1-c1noc(-c2cc(OC)c(OC)c(OC)c2)n1	-16.0%	-8.4%	0.0%	-22.2	?	23.1µM*
C=C1C(=O)[C@]23C[C@H]1CCC2[C@]1(C)C(=O)CC[C@@](C)(C(=O)O)C1C[C@@H]3O (stereo partly drawn)	6.51µM*	8.2µM*	?	-109.1*	2.91µM*	3.66µM*
N=C(N)SCc1cn(-c2ccccc2)nc1-c1ccc(Br)cc1	5.17µM*	5.17µM*	?	-77.4*	9.2µM*	7.31µM*
COCCNC(=O)c1cc(-c2ccc(Cl)cc2)nc2ccccc12	·	·	-74.6%	·	·	·
CCCCCCn1c(=O)n2n(c1=O)C[C@]1(OC(=O)NCc3ccco3)CN(S(=O)(=O)c3ccc(C)cc3)C[C@]1(O)C2	-0.8%	1.0%	-4.8%	-0.5	?	25.9µM*
CC1=C[C@@H](CC#N)[C@H](C(C)C)C[C@H]1CC(=O)N1CCN(c2cnccn2)CC1	·	·	34.9%[176 µM]	·	·	·
CCOc1ccc(NC(=O)CN(C)C(=O)c2cn(-c3ccccc3)nc2-c2cccs2)cc1OCC	-5.4%	-23.7%	9.8%	0.0	18.4µM*	?
COc1ccc(CC(=O)N2CCC(Oc3ccc(C(=O)N(C)C)cn3)CC2)cc1Cl	·	·	2.8%	·	·	·
O=C(N/N=C/c1cc(Br)cc(Br)c1O)c1cccc(N2CCCC2=O)c1	-12.2%	-21.7%	0.0%	128.9	5.17µM*	1.46µM*
CNC(=O)C1CCCN(S(=O)(=O)c2ccccc2)CCC(=O)NCC1 (stereo not drawn)	·	·	31.9%	·	·	·
CCC1CCC(C(=O)Nc2ccc(Br)cc2)CC1 (stereo not drawn)	·	·	-18.8%	·	·	·
O=C1NC(Cc2ccccc2)C(=O)N1Cc1ccccc1 (stereo not drawn)	9.0%	9.6%	-17.4%	-7.4	4.5%	-17.7%
Cc1cccc2sc(NNC(=O)c3ccc(S(=O)(=O)N4CCc5ccccc5C4)cc3)nc12	?	16.4µM*	?	125.2	2.59µM*	2.31µM*
O=c1[nH]c2cc3c(cc2cc1CN(Cc1nnnn1CC1CCCO1)C1CCCC1)OCO3 (stereo not drawn)	-3.7%	-1.6%	4.1%	2.5	?	13µM*
COc1ccc(-c2noc(CN(C(=O)c3cc(OC)c(OC)cc3OC)C(C)C)n2)cc1	·	·	-9.9%	·	?	?
NS(=O)(=O)Cc1ccc(CNC(=O)COc2ccccc2)cc1	·	·	45.7%	·	·	·
O=Nc1c(O)[nH]c2ccc(Cl)c(Cl)c12	?	?	?	-94.9*	?	?
C=CCN1C(=O)/C(=C/c2cccs2)S/C1=N\S(=O)(=O)c1ccc(F)cc1	-0.3%	-3.7%	-15.5%	1.9	-28.8%	-25.0%
Cc1cc(/C(=N\O)C(C)(C)NO)ccc1Cl	·	·	-48.4%	·	·	·
O=c1[nH]c(-c2cccnc2)nc2sc(-c3ccccc3)cc12	?	4.61µM*	-1.8%	16.3	0.517µM*	0.517µM*
